Data: PubChem BioAssay (NCATS)
Records with an inconclusive call do not appear. The source made the active and inactive calls. The call rests on the fitted dose curve; in most records, active means well fitted cell-killing curve with a large enough effect; inconclusive means small, poorly fitted or top-dose-only effect, or effect the other way; inactive means no such curve, though single readings can be large or run the other way.

Assay: Cell Viability - LYMP2-004 (AID 966); further: nearly all actives have a fitted effect of over 65% in size;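 on activity change, negative = cytotoxicity: plate controls were DMSO only for no effect and tetraoctylammonium bromide control for full effect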
Details: LYMP2-004 lymphoblastoid cell viability, qHTS; series mostly up to 92.2 µM; activity change, negative = cytotoxicity: at the top concentration
Description: NIH Chemical Genomics Center [NCGC]
NIH Molecular Libraries Screening Centers Network [MLSCN]
National Institutes of Environmental Health Sciences [NIEHS]
National Toxicology Program [NTP]
We have developed a 1536-well cell-based assay for quantitative high throughput screening (qHTS) against a number of cell lines to determine in vitro cytotoxicity of small molecules. This particular assay uses a human lymphoblastoid cell line (LYMP2-004) purchased from Coriell Institute for Medical Research.
NCGC Assay Protocol Summary:
The CellTiter-Glo luminescent cell viability assay (Promega) is a homogeneous method to measure the number of viable cells in culture. The end point readout of this assay is based on quantitation of intracellular ATP, an indicator of metabolic activity, using the luciferase reaction. Luciferase catalyzes the oxidation of beetle Luciferin to oxyluciferin and light in the presence of ATP. The luminescent signal is proportional to amount of ATP present.
Using the CellTiter-Glo luminescent cell viability assay, the amount of cellular ATP was measured in the lymphoblastoid cell line with complete culture medium following compound treatment for 24 hours. The assay was performed in opaque white Kalypsys 1536-well plates. In the screen, tetraoctylammonium bromide was used as positive control. Library compounds were measured for their ability to cause acute toxicity in the cell line, as reflected by a decrease in intracellular ATP levels, in a concentration-dependent manner. […] AC50 values were determined from concentration-response data modeled with the standard Hill equation.
qHTS protocol for CellTiter Glo lymphoblastoid cellular assay
[Step] [Parameter] [Value] [Description]
1. Reagent; 5 uL; 2500 lymphoblastoid cells/well
2. Time; 5 hr; 37 C incubation
4. Controls; 23 nL; Tetraoctylammonium bromide 6.4pM to 92 uM
5. Time; 24 hr; 37 C incubation
6. Reagent; 5 uL; CellTiter Glo reagent
7. Time; 30 min; Room Temperature
8. Detection; Luminescence; Viewlux plate reader
Keywords: cell viability, cytotoxicity, lymphoblastoid cell line, luminescence, NTPHTS, NTPHTS_NCGC, NIEHS, DSSTox, MLSMR, MLSCN, NIH Roadmap, qHTS, NCGC
Potency means the concentration at half of the fitted maximal effect.

Row | SMILES | activity change, negative = cytotoxicity | Potency
1 | FC(F)(F)c1ccc(Cl)cc1 | -16.5% (inactive) | 
2 | Nc1ccccc1C(=O)OCCc1ccccc1 | 3.01% (inactive) | 
3 | CC/C(=C(\c1ccccc1)c1ccc(OCCN(C)C)cc1)c1ccc(O)cc1 |  | 50.1 µM (active)
4 | C[C@@H]1CC[C@@]2(OC1)O[C@H]1[C@@H](O)[C@H]3[C@@H]4CC[C@H]5C[C@@H](O[C@@H]6O[C@H](CO)[C@H](O[C@@H]7O[C@H](CO)[C@@H](O)[C@H](O[C@@H]8OC[C@@H](O)[C@H](O)[C@H]8O)[C@H]7O[C@@H]7O[C@H](CO)[C@@H](O)[C@H](O[C@@H]8O[C@H](CO)[C@@H](O)[C@H](O)[C@H]8O)[C@H]7O)[C@H](O)[C@H]6O)[C@H](O)C[C@]5(C)[C@H]4CC[C@]3(C)[C@H]1[C@@H]2C |  | 12.6 µM (active)
5 | OC(c1ccc(Cl)cc1)(c1ccc(Cl)cc1)C(Cl)(Cl)Cl | 10.7% (inactive) | 
6 | O=Nc1ccc(Nc2ccccc2)cc1 |  | 7.94 µM (active)
7 | Clc1ccc(C(c2ccc(Cl)cc2)C(Cl)Cl)cc1 | -4.12% (inactive) | 
8 | O=[N+]([O-])C(Br)Br |  | 25.1 µM (active)
9 | N#CC(Cl)Cl | 9.66% (inactive) | 
10 | O=C(O)C1C(C(=O)O)C2(Cl)C(Cl)=C(Cl)C1(Cl)C2(Cl)Cl (configuration not stated) | 30.6% (inactive) | 
11 | CCCCCCCCn1sccc1=O |  | 3.98 µM (active)
12 | CC(C)CC(C)Nc1ccc(Nc2ccccc2)cc1 (configuration not stated) |  | 25.1 µM (active)
13 | CN(C)c1ccc(N=O)cc1 |  | 0.794 µM (active)
14 | [CH3][Hg][Cl] |  | 3.98 µM (active)
15 | O=C1C2(Cl)C3(Cl)C4(Cl)C(Cl)(Cl)C5(Cl)C3(Cl)C1(Cl)C5(Cl)C24Cl (configuration not stated) |  | 39.8 µM (active)
16 | c1ccc2cc3c(cc2c1)-c1cccc2cccc-3c12 | 14.1% (inactive) | 
17 | O=C(CCl)c1ccccc1 |  | 10 µM (active)
18 | Cc1ccccc1 | -7.17% (inactive) | 
19 | Oc1c(Br)c(Br)c(Br)c(Br)c1Br | -21.5% (inactive) | 
20 | c1cc(OCC2CO2)cc(OCC2CO2)c1 (configuration not stated) |  | 20 µM (active)
21 | N#CSCSC#N |  | 6.31 µM (active)
22 | C#CCO | 21.2% (inactive) | 
